PubChem BioAssay AID453 (PCMD, 2006)
Out of some 63,000 compounds screened, about 75 (0.1%) were called active. This is one part of a sample in which actives are shown more often than they occur. Values without a mark were called inactive. Rule as the data show it: active = inhibition above about 21%; inactive = the rest.

Target: Cathepsin B (Homo sapiens) (UniProt P07858)
Test: blockers of cathepsin B proteolysis – biochemical, fluorogenic substrate, primary screen (AID 453);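 also: 0% = enzyme with no compound and 100% = no enzyme blank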
Conditions: purified cathepsin B, fluorescence, active compounds read high,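 tested at 10 µM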

| Compound | inhibition |
| --- | --- |
| O=C(O)C1CCN(S(=O)(=O)N2CCOCC2)CC1 | 4.13% |
| COc1ccccc1NC(=O)CSc1nnc(Cc2cccn2C)n1-c1ccc(F)cc1 | 2.97% |
| COC(=O)c1ccccc1NC(=O)CN(Cc1ccccc1)S(C)(=O)=O | -3.25% |
| CCOC(=O)N1CCN(S(=O)(=O)c2cc3c(cc2C)NC(=O)CO3)CC1 | 1.1% |
| CN1c2ccccc2-c2nc3ccccc3n2C1c1ccco1 (stereo not drawn) | -10.8% |
| Cc1cccc(-c2noc(-c3ccc(F)cc3)n2)c1 | 3.17% |
| CCCc1nc2c3cnn(-c4cccc(Cl)c4)c3ncn2n1 | -2.64% |
| CC1CSc2nnc(CCc3ccccc3)n21 (stereo not drawn) | -1.7% |
| CCOc1ccc(/C(O)=C2/C(=O)C(=O)N(Cc3cccnc3)C2c2ccc(N(C)C)cc2)c(C)c1 (stereo not drawn) | 1.4% |
| C=CCNc1nc(C)nc(OC)n1 | 3.19% |
| Cc1ccc2oc(=O)c3cnn(CC(=O)N4CCN(c5ccccn5)CC4)c3c2c1 | 3.28% |
| CCOC(=O)[C@H]1CCC[C@@H](NS(=O)(=O)c2ccc(NC(C)=O)cc2)C1 | 1.14% |
| CCCN1CCN(C(=O)Cn2ncc3ccccc32)CC1 | 0.47% |
| COCCCN1C(=O)C(=O)/C(=C(/O)c2ccc3c(c2)CC(C)O3)C1c1cccnc1 (stereo not drawn) | 0.25% |
| CC(C)OC(=O)c1cc(NC(=O)C2C3CCC(O3)C2C(=O)O)cc(C(=O)OC(C)C)c1 (stereo not drawn) | 2.7% |
| CC(=O)Oc1cc2c(C(=O)NCCN3CCOCC3)c(C)oc2c2ccccc12 | -1.15% |
| Cc1ccc2c(c1)N(CC(=O)N1CCCc3ccccc31)C(=O)C(C)O2 (stereo not drawn) | 3.31% |
| CCCOc1ccc(C2C(C(=O)c3ccc(C)o3)=C(O)C(=O)N2CCCn2ccnc2)cc1 (stereo not drawn) | 2.38% |
| COc1ccc(CCN2C(=O)c3[nH]nc(-c4ccccc4O)c3C2c2ccc(C)cc2)cc1OC (stereo not drawn) | -1.75% |
| Cc1nc2c(-c3ccc(F)cc3)c(C)nn2c(C)c1CCC(=O)N1CCN(c2ccccn2)CC1 | -0.57% |
| CN1CCN(c2nc3c(c(=O)[nH]c(=O)n3C)n2Cc2cccc3ccccc23)CC1 | 5.25% |
| O=C(c1cccc(C(=O)N2CCc3ccccc32)n1)N1CCc2ccccc21 | 3.59% |
| CCCCC(CCC(=O)Nc1ccc(C(=O)OCC)cc1)C(=O)O (stereo not drawn) | -0.09% |
| c1ccc(-n2ncc3c2ncn2c(CSc4nc5ccccc5s4)nnc32)cc1 | -2% |
| CCOC(=O)N1CCN(S(=O)(=O)c2cc(Br)cc3c2N(C(=O)C2CC2)CC3)CC1 | 2.46% |
| Cc1cc(NC(=O)CCC(=O)N(c2ccccc2)C(C(=O)NC2CCCC2)c2ccncc2)no1 (stereo not drawn) | 0.19% |
| Cn1c(=O)c2c(nc(Br)n2CCSc2nc3ccccc3o2)n(C)c1=O | -0.32% |
| CN(Cc1ccccc1)C(=O)CCNC(=O)Cn1cnc2ccccc2c1=O | -3.16% |
